Source: PubChem (several laboratories)
SARS 3CLpro inh-1: SARS-CoV 3CLpro protease inhibition | 290,000 compounds, 0.14% hits | inhibition, % at 6 µM | AID 1706 | P0C6X7 | recombinant SARS-CoV 3CLpro, quenched FRET peptide cleavage; in the data active = inhibition above about 12%
Anthrax LF prot: inhibitors of Bacillus anthracis lethal factor protease | P15917 | multiplex microsphere protease cleavage assay, LF | inhibition, % at 10 µM | 360,000 compounds, 0.12% hits | AID 588501
Autofluor counter: counter-screen for toxin protease inhibitors: compound fluorescence; AID 624483; 360,000 compounds, 3.1% hits; compound autofluorescence counterscreen, microsphere flow cytometry; stronger effect = higher value; fluorescence intensity (concentration not given with the values); in the data active = fluorescence intensity above about 16000; inconclusive = no clear call, values can overlap the other calls
CCHFV vOTU inh: CCHFV vOTU protease inhibition; Pep-AMC fluorescence; inhibition, % at 11.5 µM; 370,000 compounds, 0.55% hits; AID 651958; in the data active = inhibition above about 30%
BoNT F protease: BoNT F light chain protease inhibition; AID 588497; Multiplex microsphere protease cleavage assay, flow cytometry; inhibition, % at 10 µM; 360,000 compounds, 0.22% hits; in the data active = inhibition above about 35%, passing the limit was not always enough; inconclusive = no clear call, values can overlap the other calls
BoNT A protease: BoNT A light chain protease inhibition; multiplex microsphere protease substrate cleavage, flow cytometry; inhibition, % at 10 µM; 360,000 compounds, 0.17% hits; AID 588499
SARS 3CLpro inh-2: SARS 3CLpro inhibition, confirmation assay. shares compounds with SARS 3CLpro inh-1. inhibition, % at 6 µM. 380 compounds, 36% hits. QFRET protease activity assay; in the data active = inhibition above about 13%
Large screens that a line does not name were inactive (follow-up assays come after a bar, where shown). Rows were chosen to be rich in hits. Some 3.9% of all compounds tested hit in one or more screens of this group. Cut-off read from the data, not from the text of the source, unless noted: active = inhibition above about 30%; inconclusive = no clear call, values can overlap the other calls; inactive = below that.

CCn1c(COc2ccccc2)nnc1SCC(=O)C(C)(C)C	SARS 3CLpro inh-1 15 | SARS 3CLpro inh-2 inactive
COc1ccc(-c2nn(-c3ccccc3)cc2C(N)=O)cc1OC	none
COC(=O)c1ccc(COC(=O)CSCC(=O)Nc2ccc(C)cc2C)cc1	Anthrax LF prot inconclusive (no result: SARS 3CLpro inh-1)
O=C1C(C2=NC(c3ccccn3)C3C(=O)N(c4ccccc4)C(=O)C23)=C(O)c2ccccc21 (stereo not drawn)	SARS 3CLpro inh-1 80 | SARS 3CLpro inh-2 inactive
CC(C)(C)OC(=O)NCc1ccc(CNC(=O)c2[nH]cnc2C(=O)N[C@@H](Cc2ccccc2)C(=O)OCc2ccccc2)cc1	SARS 3CLpro inh-1 14 | SARS 3CLpro inh-2 inactive
COc1cc(OC)c(C2=Nc3ccc(Br)cc3C(c3ccccc3)N2CC(=O)NN)cc1OC (stereo not drawn)	SARS 3CLpro inh-1 12 | SARS 3CLpro inh-2 inactive
COc1cccc(CNC(=O)Cc2ccc(S(=O)(=O)N3CCOCC3)s2)c1	none (no result: SARS 3CLpro inh-1)
CCCCC(=O)Nc1ncc([N+](=O)[O-])s1	none
CCOC(=O)c1c(N)sc(C(O)(C(F)(F)F)C(F)(F)F)c1-c1ccccc1	SARS 3CLpro inh-1 12 | SARS 3CLpro inh-2 inactive
O=C(Nc1nc(-c2ccccc2)cs1)c1cccc([N+](=O)[O-])c1C(=O)O	SARS 3CLpro inh-1 16 | SARS 3CLpro inh-2 28
CCOC(=O)c1cc(-c2ccccc2)sc1N	SARS 3CLpro inh-1 59 | SARS 3CLpro inh-2 33
O=C(Nc1nc(-c2cccs2)cs1)c1ccc(Cl)cc1	SARS 3CLpro inh-1 13 | SARS 3CLpro inh-2 inactive
CN(C)CCN(Cc1ccccc1)C(=O)[C@H](Cc1ccccc1)N1C(=O)c2ccccc2C1=O	none
O=C(NC(NC(=S)Nc1cccc(Cl)c1)C(Cl)(Cl)Cl)OCc1ccccc1 (stereo not drawn)	SARS 3CLpro inh-1 13 | SARS 3CLpro inh-2 inactive
NNC(=O)CN1C(CN2CCOCC2)=Nc2ccc(Br)cc2C1c1ccccc1 (stereo not drawn)	SARS 3CLpro inh-1 21 | SARS 3CLpro inh-2 inactive
Cc1cccc(NC(=O)C23CCC(C)(C(=O)O2)C3(C)C)c1 (stereo not drawn)	none
COc1ccc(S(=O)(=O)N2CCN(C(=O)c3ccccc3Cc3ccccc3)CC2)cc1OC	none (no result: SARS 3CLpro inh-1)
O=C(c1ccccc1)c1ccc(OCCOCCN2CCN(Cc3ccccc3)CC2)cc1	none
CC(C)(C)OC(=O)CNC(=O)c1[nH]cnc1C(=O)NC(c1ccccc1)c1ccccc1	SARS 3CLpro inh-1 13 | SARS 3CLpro inh-2 inactive
CCn1nc(NS(=O)(=O)c2ccc([N+](=O)[O-])cc2)c2cc3cccc(C)c3nc21	SARS 3CLpro inh-1 12 | SARS 3CLpro inh-2 inactive
O=C1C=C(c2cccc3c2oc2ccccc23)C[C@@H](c2ccc(F)cc2)C1	none (no result: SARS 3CLpro inh-1)
NNC(=O)CN1C(c2ccccc2)=Nc2ccc(Br)cc2C1c1ccccc1 (stereo not drawn)	SARS 3CLpro inh-1 13 | SARS 3CLpro inh-2 inactive
CC(=O)c1c(OC(=O)c2ccco2)c2ccccc2n1C	SARS 3CLpro inh-1 13 | SARS 3CLpro inh-2 16
COc1cccc(/C=N/NC(=S)Nc2cccnc2)c1	SARS 3CLpro inh-1 16 | SARS 3CLpro inh-2 18
COc1cc(/C=N/NC(=O)/C(=C\c2ccc3c(c2)OCO3)NC(=O)c2ccccc2)ccc1O	SARS 3CLpro inh-1 13 | SARS 3CLpro inh-2 inactive
Cc1csc(NC(=O)CSc2nc3ccccc3c(=O)[nH]2)n1	none
c1ccc(-c2nnc(OCC3CCCO3)c3ccccc23)cc1 (stereo not drawn)	none
CC1(C)NC(=O)N(CC(O)CN(c2ccccc2)S(=O)(=O)c2ccc([N+](=O)[O-])cc2)C1=O (stereo not drawn)	none
CCN(c1ccccc1)S(=O)(=O)c1ccc(OC)c(OC)c1	none (no result: CCHFV vOTU inh)
C(=N\n1cnnc1)/c1ccc(-c2ccccc2)cc1	none
Cc1ccc(C(=O)c2c3ccc([N+](=O)[O-])cc3[n+]([O-])n2CCC(N)=O)cc1	SARS 3CLpro inh-1 12 (no result: Anthrax LF prot, Autofluor counter, BoNT F protease, BoNT A protease) | SARS 3CLpro inh-2 inactive
O=C(Cn1cc(COc2c(F)c(F)c(Br)c(F)c2F)nn1)c1ccc(O)cc1	none (no result: SARS 3CLpro inh-1)
O=C(COc1ccc(S(=O)(=O)N2CCCCC2)cc1)Nc1ccccc1F	SARS 3CLpro inh-1 12 | SARS 3CLpro inh-2 inactive
COc1ccccc1C(CNC(=O)c1ccc(NS(=O)(=O)c2ccc3c(c2)OCCO3)cc1)N(C)C (stereo not drawn)	none (no result: SARS 3CLpro inh-1)
CCN(CC)S(=O)(=O)c1cccc(NC(=O)C(=O)c2c(-c3ccccc3)cc3ccccn23)c1	none
CCCCCc1c2c(cc(O)c1C(=O)O)OC(=O)c1c(cc(OC)cc1C(=O)CCCC)O2	SARS 3CLpro inh-1 15 (no result: CCHFV vOTU inh) | SARS 3CLpro inh-2 inactive
CC(=O)Nc1ccc(NC(=O)COC(=O)c2c(C)nn(-c3ccccc3)c2C)cc1	none
Cc1cc(NC(=O)c2ccco2)ccc1NC(=O)c1ccco1	none
Cc1ccc(Nc2cc(-n3nc(C)cc3C)ncn2)c(C)c1	none
CCn1nc(NS(=O)(=O)c2ccccc2)c2cc3cc(C)ccc3nc21	SARS 3CLpro inh-1 12 | SARS 3CLpro inh-2 inactive
O=C(Nc1ccccc1)C(Cc1cccs1)c1nn[nH]n1 (stereo not drawn)	none
CC(C)CCN(C(=O)CNC(=O)c1ccco1)C(C(=O)NC1CCCCC1)c1cccnc1 (stereo not drawn)	none
O=C(N[C@@H](Cc1ccc(Br)cc1)C(=O)O)OCC1c2ccccc2-c2ccccc21	SARS 3CLpro inh-1 12 | SARS 3CLpro inh-2 inactive
O=C(O)c1cc(NN=C2c3ccccc3-c3ccccc32)ccc1Cl	SARS 3CLpro inh-1 14 | SARS 3CLpro inh-2 inactive
Cc1cc(=O)[nH]c(SCn2nnc3ccccc3c2=O)n1	none
COc1ccc(N2CCN(C(=O)c3cc(=O)[nH]c4ccccc34)CC2)cc1	SARS 3CLpro inh-1 27 | SARS 3CLpro inh-2 27
COc1cc(CNCCc2c[nH]c3ccccc23)cc(OC)c1	SARS 3CLpro inh-1 71 | SARS 3CLpro inh-2 inactive
COc1ccc(NC(=O)CC2C(=O)NCCN2C(=O)Nc2ccc(C(F)(F)F)cc2)cc1 (stereo not drawn)	SARS 3CLpro inh-1 13 | SARS 3CLpro inh-2 inactive
Cc1ccc(C2=NN(S(C)(=O)=O)C(c3ccc4c(c3)OCO4)C2)cc1 (stereo not drawn)	none
CC(=O)OC(C(=O)NC1CCCCC1)c1ccc(C)cc1 (stereo not drawn)	none
COc1ccc(-c2csc(C(NC(C)=O)c3cccc(F)c3)n2)cn1 (stereo not drawn)	none (no result: SARS 3CLpro inh-1)
c1ccc2[nH]c(CSc3nccs3)nc2c1	Anthrax LF prot inconclusive, Autofluor counter inconclusive
O=C(Oc1cccnc1)c1ccc(Cl)cc1	SARS 3CLpro inh-1 24 | SARS 3CLpro inh-2 34
